# The full list was thinned out, with the strongest signals kept by preference.
# Key:
# Assay in all cases: glycan array binding signal (z-score within array); higher = stronger binding
# Settings in all cases: glycan notation: IUPAC condensed, linker removed
# [1] = target: Gal(b1-4)GlcNAc(b1-3)[Fuc(a1-3)GlcNAc(b1-6)]Gal(b1-4)Glc
# Procedure, shortened: (§1)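 The binding signal is a Z-score computed within each array. Data were drawn from 3228 arrays in the Consortium for Functional Glycomics database, restricted to those with a known protein sequence. Scores were averaged over arrays of the same protein sequence at different concentrations or buffers, and over linkers, and negative values can be taken as non-binding.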
# Gal(b1-6)Gal = target: Gal(b1-6)Gal
# Procedure, shortened: as §1
# [2] = target: GalNAc(b1-4)GlcNAc(b1-2)Man(a1-3)[GalNAc(b1-4)GlcNAc(b1-2)Man(a1-6)]Man(b1-4)GlcNAc(b1-4)GlcNAc
# Procedure, shortened: as §1
# GalNAc(b1-6)GalNAc = target: GalNAc(b1-6)GalNAc
# Procedure, shortened: as §1
# [3] = target: Glc(a1-6)Glc(a1-6)Glc(a1-6)Glc
# Procedure, shortened: as §1
# [4] = target: GlcNAc(a1-4)Gal(b1-4)GlcNAc(b1-3)Gal(b1-4)[Fuc(a1-3)]GlcNAc(b1-3)Gal(b1-4)[Fuc(a1-3)]GlcNAc
# Procedure, shortened: as §1
# [5] = target: GlcNAc(b1-2)[GlcNAc(b1-4)]Man(a1-3)[GlcNAc(b1-4)][GlcNAc(b1-2)[GlcNAc(b1-6)]Man(a1-6)]Man(b1-4)GlcNAc(b1-4)GlcNAc
# Procedure, shortened: as §1
# [6] = target: GlcNAc(b1-2)[GlcNAc(b1-6)]Man(a1-6)[GlcNAc(b1-2)Man(a1-3)]Man(b1-4)GlcNAc(b1-4)GlcNAc
# Procedure, shortened: as §1
# [7] = target: GlcNAc(b1-3)Gal(b1-4)GlcNAc
# Procedure, shortened: as §1
# [8] = target: GlcNAc(b1-3)Gal(b1-4)GlcNAc(b1-2)[GlcNAc(b1-3)Gal(b1-4)GlcNAc(b1-6)]Man(a1-6)[GlcNAc(b1-3)Gal(b1-4)GlcNAc(b1-2)Man(a1-3)]Man(b1-4)GlcNAc(b1-4)GlcNAc
# Procedure, shortened: as §1
# [9] = target: GlcNAc(b1-3)Gal(b1-4)GlcNAc(b1-3)Gal(b1-4)GlcNAc(b1-3)Gal(b1-4)GlcNAc(b1-3)Gal(b1-4)GlcNAc(b1-2)Man(a1-3)[GlcNAc(b1-3)Gal(b1-4)GlcNAc(b1-3)Gal(b1-4)GlcNAc(b1-3)Gal(b1-4)GlcNAc(b1-3)Gal(b1-4)GlcNAc(b1-2)Man(a1-6)]Man(b1-4)GlcNAc(b1-4)[Fuc(a1-6)]GlcNAc
# Procedure, shortened: as §1
# [10] = target: GlcNAc(b1-4)[GlcNAc(b1-6)]GalNAc
# Procedure, shortened: as §1
# [11] = target: Man(a1-2)Man(a1-3)[Man(a1-2)Man(a1-6)]Man(a1-6)[Man(a1-2)Man(a1-2)Man(a1-3)]Man(b1-4)GlcNAc(b1-4)GlcNAc
# Procedure, shortened: as §1
# Man(a1-3)[Man(a1-6)]Man = target: Man(a1-3)[Man(a1-6)]Man
# Procedure, shortened: as §1
# [12] = target: Man(a1-3)[Man(a1-6)]Man(a1-6)[Man(a1-2)Man(a1-3)]Man(b1-4)GlcNAc(b1-4)GlcNAc
# Procedure, shortened: as §1
# [13] = target: Neu5Ac(a2-3)Gal(b1-3)GalNAc
# Procedure, shortened: as §1
# [14] = target: Neu5Ac(a2-3)Gal(b1-3)GlcNAc(b1-2)Man
# Procedure, shortened: as §1
# [15] = target: Neu5Ac(a2-3)Gal(b1-4)GlcNAc6S
# Procedure, shortened: as §1
# [16] = target: Neu5Ac(a2-3)Gal(b1-4)[Fuc(a1-3)]GlcNAc(b1-3)GalNAc
# Procedure, shortened: as §1
# [17] = target: Neu5Ac(a2-6)Gal(b1-4)GlcNAc(b1-2)[Neu5Ac(a2-6)Gal(b1-4)GlcNAc(b1-6)]Man(a1-6)[Neu5Ac(a2-6)Gal(b1-4)GlcNAc(b1-2)Man(a1-3)][GlcNAc(b1-4)]Man(b1-4)GlcNAc(b1-4)GlcNAc
# Procedure, shortened: as §1
# [18] = target: Neu5Ac(a2-6)Gal(b1-4)GlcNAc(b1-3)Gal(b1-4)GlcNAc(b1-2)Man(a1-3)[Neu5Ac(a2-6)Gal(b1-4)GlcNAc(b1-3)Gal(b1-4)GlcNAc(b1-2)Man(a1-6)]GalNAc
# Procedure, shortened: as §1
# [19] = target: Neu5Ac(a2-6)Gal(b1-4)GlcNAc(b1-3)Gal(b1-4)GlcNAc(b1-3)Gal(b1-4)GlcNAc(b1-2)Man(a1-3)[Neu5Ac(a2-6)Gal(b1-4)GlcNAc(b1-3)Gal(b1-4)GlcNAc(b1-3)Gal(b1-4)GlcNAc(b1-2)Man(a1-6)]GalNAc
# Procedure, shortened: as §1
# [20] = target: Neu5Ac(a2-6)Gal(b1-4)GlcNAc(b1-6)[Gal(b1-3)GlcNAc(b1-3)]Gal(b1-4)Glc
# Procedure, shortened: as §1
# [21] = target: Neu5Ac(a2-6)Gal(b1-4)GlcNAc(b1-6)[Gal(b1-3)]GalNAc
# Procedure, shortened: as §1
# [22] = target: Neu5Gc(a2-3)Gal(b1-3)[Fuc(a1-4)]GlcNAc
# Procedure, shortened: as §1
binder,measurement,setting,value
SP15308F-bth-333-19-333 (Bacteroides thetaiotaomicron) (protein) SCNNEWESEQYVQMVSFKAPVNAQGVTPIYIRYKPEGKVTYQLPLIVSGSTMNSKDLNVHVGLDLDTLDVLNVEHFGSRKELFFKPLENKYYEFPETVQIPAGECTSLLPIDFALKDLDQVDKWVLPLAIQSNDPSHNYQANPRKFYRRAMLRISPFNDYSGQYSATAYKVYFKGNEKEAIVPEYHTSYVIDDKTIFFYAGLIDIDRLDRKYYKIKFEFTEEKIDLQTRKLKISSDNEDINLVVKGQPSYTVEEEMDATRPYLKHIYVTINNLEYEFTDYTSVPGYPLEYVVKGSLTMERKINTQIPDEDQAIEW,glycan array binding signal (z-score),[1],-0.005
same,glycan array binding signal (z-score),Gal(b1-6)Gal,-0.244
same,glycan array binding signal (z-score),[2],1.38
same,glycan array binding signal (z-score),GalNAc(b1-6)GalNAc,2.02
same,glycan array binding signal (z-score),[3],-0.539
same,glycan array binding signal (z-score),[4],2.63
same,glycan array binding signal (z-score),[5],-1.46
same,glycan array binding signal (z-score),[6],-0.327
same,glycan array binding signal (z-score),[7],-0.835
same,glycan array binding signal (z-score),[8],2.85
same,glycan array binding signal (z-score),[9],2.43
same,glycan array binding signal (z-score),[10],0.249
same,glycan array binding signal (z-score),[11],-0.143
same,glycan array binding signal (z-score),Man(a1-3)[Man(a1-6)]Man,-0.694
same,glycan array binding signal (z-score),[12],-0.363
same,glycan array binding signal (z-score),[13],1.83
same,glycan array binding signal (z-score),[14],1.15
same,glycan array binding signal (z-score),[15],1.4
same,glycan array binding signal (z-score),[16],3.76
same,glycan array binding signal (z-score),[17],0.627
same,glycan array binding signal (z-score),[18],3.27
same,glycan array binding signal (z-score),[19],2.6
same,glycan array binding signal (z-score),[20],-0.927
same,glycan array binding signal (z-score),[21],-0.014
same,glycan array binding signal (z-score),[22],0.217

# Source: the supplement of paper PMC8728848
